From PubChem BioAssay (NCI) come the findings set out here.

Compounds without any hit were thinned out: in the full panel of roughly 83,000, 20% have a hit.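 Treatment: one concentration, 48 hours, 96-well format. Scoring: percent growth, with anything below 10 considered active.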 Activity calls are given as the source filed them.

The test relates to MDA-MB-468 breast. Put plainly: NCI-60 one-dose screen, 48 h (100 = growth as untreated, 0 = no growth, -100 = all killed). The following applies: 10 µM unless noted.
Turning to `COc1ccc(C2C(C#N)=C(N)Oc3c2sc2c(F)cccc32)cc1` (stereo not given), the growth is 40.6% (inactive).

Take `N#Cc1c(N)nn(C(=O)c2ccc(NC(=O)c3ccccn3)cc2)c1-c1ccc(Cl)cc1`: the growth is -29.3% (active). Under `COc1ccc(CN2C(=O)/C(=C\C(=O)c3ccc(OCCN4CCCCC4)cc3)c3ccccc32)cc1` stands 53.3% (inactive); under `CC(=O)OC[C@H]1O[C@H](OC(C)=O)[C@H](NC(=O)/C=C/CCl)[C@@H](OC(C)=O)[C@@H]1OC(C)=O`, 75.3% (inactive). Consider `COc1cc(C2CC(c3ccc(Nc4nc(NCCO)nc(NCCO)n4)cc3)=NN2c2cc(Cl)cc(Cl)c2)cc(OC)c1OC` (stereo not given), for which the growth was -9.24% (active).

On to `CCOC(=O)c1cc(C(=O)c2ccc(OC)cc2)n2ccc(/C=C/c3cc[n+](CC(=O)c4ccc(OC)cc4)cc3)cc12`, for which the growth was -38.2% (active). As for `Cc1nc2c(c(=O)[nH]1)C(c1ccccc1)c1ccc3ccccc3c1O2` (stereo not given), the figure is 22.9% (inactive); as for `Cn1c2c(cc(S(=O)(=O)c3ccccc3)c1=O)CCc1c-2cnn1-c1ccccc1Cl`, 91.9% (inactive); as for `CC(=O)NC(C)(C)C(=O)N1CCC[C@H]1C(=O)NC(C)(C)C(=O)N[C@@H](C)C(=O)NC(C)(C)C(=O)N[C@@H](C)C(=O)N[C@@H](CCC(N)=O)C(=O)NC(C)(C)C(=O)N[C@H](C(=O)NC(C)(C)C(=O)NCC(=O)N[C@@H](CC(C)C)C(=O)NC(C)(C)C(=O)N1CCC[C@H]1C(=O)N[C@H](C(=O)NC(C)(C)C(=O)NC(C)(C)C(=O)N[C@@H](CCC(N)=O)C(=O)N[C@@H](CCC(N)=O)C(=O)N[C@H](CO)Cc1ccccc1)C(C)C)C(C)C`, 3.71% [4.25 µM] (active). For the molecule `CC(=O)OC1CC2C(C)(C)OC3CC(=O)OCC32C2CCC3(C)C(=CCC3c3ccoc3)C12C` (stereo not given), the growth was 39.1% (inactive). On to `C=C(C)[C@@H]1CC[C@]2(COC(=O)c3ccccc3C(=O)O)CC[C@]3(C)[C@H](CC[C@@H]4[C@@]5(C)CCCNC(C)(C)[C@@H]5CC[C@]43C)[C@@H]12`, for which the growth was 52% (inactive). Consider `O=CN1N=C(c2ccc3c(c2)OCO3)CC1c1cccc(Nc2ccnc3cc(C(F)(F)F)ccc23)c1` (stereo not given), for which the growth was 47.1% (inactive). For `C=CC(=O)N(C)[C@H]1C[C@H]2OC(C)(C1OC)n1c3ccccc3c3c4c(c5c6ccccc6n2c5c31)C(=O)NC4` (stereo not given in full), the growth was -52.4% (active). As for `CCCOCC(O)CNCCN` (stereo not given), the figure is 106% (inactive); as for `CC(=O)CCC(=O)OCc1cc(=O)c(O)co1`, 101% (inactive); as for `Fc1ccc(Nc2nc(Nc3ccc(-c4nc5ccccc5[nH]4)cc3)nc(N3CCCC3)n2)cc1`, 83.6% (inactive). As for `CCC(CC)n1c(C)cc(=O)n1C(CC)CC`, the figure is 91.2% (inactive). Under `NC(=O)c1cccc(-n2ccc3cc(NC(=O)Nc4ccc(N5CCOCC5)c(C(F)(F)F)c4)ccc32)n1` stands 0.818% (active); under `CCCCNC(=O)Oc1ccc(/C(=C(\C)c2ccccc2)c2ccc(OCCN(CC)CC)cc2)cc1`, 70.3% (inactive); under `Cn1cc(-c2nonc2-c2cn(C)c3ccc(F)cc23)c2cc(F)ccc21`, 60.1% (inactive). As to `CS(=O)(=O)c1nccc(-c2c(-c3ccc(F)c(OCCc4ccc(F)cc4)c3)nc3sccn23)n1`, the growth was -52.2% (active). With `CC(=O)C[n+]1ccc(C)cc1Sc1ccccc1C`, the growth was 82% (inactive). Under `CCCC(O)Cn1ncc(C(=O)OCC)c1NC(=O)NCc1cccc(F)c1` (stereo not given) stands 97.3% (inactive); under `COc1ccc2nc(-c3ccc(Cl)cc3)cc(-c3nnc(SC/C(=N\O)c4ccccc4)n3-c3ccccc3)c2c1`, 60.4% (inactive); under `COc1ccc(OC)c(-c2c(C#N)c(-c3cccs3)nc3c2c(-c2ccccc2)nn3-c2ccccc2)c1`, 104% (inactive). Take `CC(=O)N1N=C(c2ccc(Nc3nc(NCCO)nc(NCCO)n3)cc2)CC1c1ccc(Cl)cc1` (stereo not given): the growth is 105% (inactive).

In the case of `COc1cc(-c2nn(-c3cccc(NC(=O)CCN4CCN(c5ccccc5)CC4)c3)cc2-c2ccncc2)ccc1Cl`, the growth was 28.8% (inactive). As for `CCOC(=O)c1ccccc1OC(=O)NNc1ccccc1`, the figure is 83.2% (inactive); as for `CC(C)/C=C/CC[C@](C)(O)[C@H]1CC[C@]2(C)[C@@H]1CC[C@@H]1[C@@]3(C)C/C(=C/c4cccc(C(F)(F)F)c4)C(=O)C(C)(C)[C@@H]3CC[C@]12C`, 104% (inactive).

For `O=C(/C=C/c1ccc(Cl)cc1)c1ccc(Nc2nc(NCCO)nc(Nc3ccc(Cl)cc3)n2)cc1`, the growth was 68.4% (inactive). Under `CN(C)CCCn1c(=O)c2cc([N+](=O)[O-])ccc2c2cnc3[nH]ccc3c21` stands 81.3% (inactive). Consider `C#CCOc1ccccc1C(OC(=O)c1ccccc1)C(=O)NC(C)(C)C(C)(C)C` (stereo not given), for which the growth is 80.5% (inactive). Under `COc1ccc(-c2nc3sc(C)cn3c2/C=C/C(=O)c2cc(OC)c(OC)c(OC)c2)cc1` stands 25.5% (inactive). With `CNC(=O)c1cc(-c2ccc(NC(=S)Nc3cc(C(F)(F)F)cc(C(F)(F)F)c3)cc2)nc2cccnc12`, the growth is -8.04% (active). Turning to `O=C(N/N=C/c1ccco1)c1[nH]c2ccc(Br)cc2c1-c1ccccc1`, the growth is 14.9% (inactive). As to `COC(=O)[C@]12CC[C@@H](C)[C@H](C)[C@@H]1C1=CC[C@@H]3[C@@]4(C)C(C=O)=C[C@@](C)(CO)C4=CC[C@@]3(C)[C@]1(C)CC2`, the growth was 20% (inactive). For the molecule `O=C(Nc1ccc(Cl)cc1)Oc1c(Cl)c(Cl)c(Cl)c(Cl)c1Cl`, the growth is 106% (inactive). As for `Nc1nc2ncc(CNc3ccc(C(=O)NC(CCC(=O)NC(CCC(=O)NC(CCC(=O)NC(CCC(=O)NC(CCC(=O)O)C(=O)O)C(=O)O)C(=O)O)C(=O)O)C(=O)O)cc3)nc2c(=O)[nH]1` (stereo not given), the figure is 131% (inactive). Consider `CN(C)CCC(=O)c1c[nH]c2ccccc12`, for which the growth was 106% (inactive). As for `N#Cc1c(Nc2ccccc2)nn2cc(-c3nc4ccccc4s3)c(N)nc12`, the figure is 73.8% (inactive).
